Measured values published in PubChem BioAssay AID1159580 (chemical genetic matrix, 2015).
In all, about 5,500 compounds went through this assay and about 2,000 (36%) were called active. About 18% were inconclusive and are not listed. Rule as the data show it: active = normalized growth mostly below about 0.91 (no sharp cut-off); inconclusive = no clear call, values can overlap the other calls; inactive = mostly above about 0.92. This is one part of the list.

Assay: chemical genetic growth profiling, strain panel (AID 1159580);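 also: tested at 20 µM; growth read once vehicle control cultures reached saturation at 30 °C; 1 = growth at the plate median or of vehicle wells; lower values mean less growth of the strain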
Settings: growth OD

Measured: normalized growth

O=c1cc(-c2ccc(O)cc2)oc2cc(O[C@@H]3O[C@H](CO)[C@@H](O)[C@H](O)[C@H]3O[C@@H]3OC[C@](O)(CO)[C@H]3O)cc(O)c12
inactive: S. cerevisiae deletion strains, locus YJR075W, strain HOC1, active compounds read low 1.04 | S. cerevisiae deletion strains, locus YKL009W, strain mrt4, active compounds read low 0.986 | S. cerevisiae deletion strains, locus YKL068W, active compounds read low 0.991 | S. cerevisiae deletion strains, locus YKL085W, strain MDH1 (second series), active compounds read low 0.999 | S. cerevisiae deletion strains, locus YKL085W, strain MDH1, active compounds read low 0.999 | S. cerevisiae deletion strains, locus YKL160W, strain elf1, active compounds read low 1.01 | S. cerevisiae deletion strains, locus YKL190W, strain CNB1, active compounds read low 0.994 | S. cerevisiae deletion strains, locus YKR001C, strain vps1, active compounds read low 0.987 | S. cerevisiae deletion strains, locus YKR026C, strain gcn3, active compounds read low 0.991 | S. cerevisiae deletion strains, locus YKR091W, strain srl3, active compounds read low 1.01 | S. cerevisiae deletion strains, locus YLL001W, strain dnm1, active compounds read low 0.993 | S. cerevisiae deletion strains, locus YLL026W, active compounds read low 0.995 | S. cerevisiae deletion strains, locus YLL041C, strain sdh2, active compounds read low 1 | S. cerevisiae deletion strains, locus YLR027C, strain aat2, active compounds read low 1.01 | S. cerevisiae deletion strains, locus YLR039C, strain RIC1, active compounds read low 1.11 | S. cerevisiae deletion strains, locus YLR058C, strain SHM2, active compounds read low 1.02 | S. cerevisiae deletion strains, locus YLR102C, strain apc9, active compounds read low 0.989 | S. cerevisiae deletion strains, locus YLR113W, strain HOG1, active compounds read low 1.03 | S. cerevisiae deletion strains, locus YLR221C, strain rsa3, active compounds read low 1.01 | S. cerevisiae deletion strains, locus YLR258W, strain gsy2, active compounds read low 0.997 | S. cerevisiae deletion strains, locus YLR262C, strain YPT6 (second series), active compounds read low 0.999 | S. cerevisiae deletion strains, locus YLR262C, strain YPT6, active compounds read low 1.16 | S. cerevisiae deletion strains, locus YLR268W, strain sec22, active compounds read low 0.983 | S. cerevisiae deletion strains, locus YLR320W, strain mms22, active compounds read low 1.02 | S. cerevisiae deletion strains, locus YLR330W, strain CHS5, active compounds read low 1.04 | S. cerevisiae deletion strains, locus YLR342W, strain FKS1 (second series), active compounds read low 0.994 | S. cerevisiae deletion strains, locus YLR342W, strain FKS1, active compounds read low 1.01 | S. cerevisiae deletion strains, locus YLR357W, strain rsc2, active compounds read low 0.979 | S. cerevisiae deletion strains, locus YLR370C, strain arc18, active compounds read low 1 | S. cerevisiae deletion strains, locus YLR371W, strain rom2, active compounds read low 0.985 | S. cerevisiae deletion strains, locus YLR384C, strain iki3, active compounds read low 0.999 | S. cerevisiae deletion strains, locus YLR418C, strain cdc73, active compounds read low 1.06 | S. cerevisiae deletion strains, locus YML016C, strain PPZ1, active compounds read low 1.01 | S. cerevisiae deletion strains, locus YML032C, strain rad52, active compounds read low 1 | S. cerevisiae deletion strains, locus YML120C, strain ndi1, active compounds read low 1.02 | S. cerevisiae deletion strains, locus YML124C, strain tub3, active compounds read low 0.991 | S. cerevisiae deletion strains, locus YMR058W, strain fet3, active compounds read low 1.01 | S. cerevisiae deletion strains, locus YMR078C, strain ctf18, active compounds read low 0.963 | S. cerevisiae deletion strains, locus YMR125W, strain sto1, active compounds read low 0.992 | S. cerevisiae deletion strains, locus YMR129W, active compounds read low 1.01 | S. cerevisiae deletion strains, locus YMR205C, strain PFK2, active compounds read low 1.01 | S. cerevisiae deletion strains, locus YMR223W, strain ubp8, active compounds read low 1.02 | S. cerevisiae deletion strains, locus YMR231W, strain pep5, active compounds read low 0.997 | S. cerevisiae deletion strains, locus YMR263W, strain SAP30, active compounds read low 1.02 | S. cerevisiae deletion strains, locus YMR307W, strain GAS1, active compounds read low 1.04 | S. cerevisiae deletion strains, locus YNL067W, strain RPL9B, active compounds read low 1.02 | S. cerevisiae deletion strains, locus YNL071W, strain lat1, active compounds read low 1.02 | S. cerevisiae deletion strains, locus YNL153C, strain GIM3, active compounds read low 1 | S. cerevisiae deletion strains, locus YNL183C, strain NPR1, active compounds read low 0.979 | S. cerevisiae deletion strains, locus YNL209W, strain ssb2, active compounds read low 1.01 | S. cerevisiae deletion strains, locus YNL233W, strain BNI4, active compounds read low 1.02 | S. cerevisiae deletion strains, locus YNL248C, strain rpa49, active compounds read low 1 | S. cerevisiae deletion strains, locus YNL250W, strain rad50, active compounds read low 1 | S. cerevisiae deletion strains, locus YNL271C, strain bni1, active compounds read low 1.01 | S. cerevisiae deletion strains, locus YNL298W, strain CLA4, active compounds read low 0.994 | S. cerevisiae deletion strains, locus YNL307C, strain MCK1, active compounds read low 0.977 | S. cerevisiae deletion strains, locus YNL322C, strain KRE1 (second series), active compounds read low 0.994 | S. cerevisiae deletion strains, locus YNL322C, strain KRE1, active compounds read low 1.01 | S. cerevisiae deletion strains, locus YNR049C, strain mso1, active compounds read low 0.998 | S. cerevisiae deletion strains, locus YNR052C, strain pop2, active compounds read low 1 | S. cerevisiae deletion strains, locus YOL012C, strain htz1 0.956 | S. cerevisiae deletion strains, locus YOL147C, strain pex11, active compounds read low 0.996 | S. cerevisiae deletion strains, locus YOR001W, strain rrp6, active compounds read low 1.01 | S. cerevisiae deletion strains, locus YOR061W, strain CKA2, active compounds read low 1.02 | S. cerevisiae deletion strains, locus YOR069W, strain VPS5, active compounds read low 1 | S. cerevisiae deletion strains, locus YOR070C, strain gyp1, active compounds read low 1 | S. cerevisiae deletion strains, locus YOR080W, strain dia2, active compounds read low 1 | S. cerevisiae deletion strains, locus YOR083W, strain WHI5, active compounds read low 1.02 | S. cerevisiae deletion strains, locus YOR106W, strain vam3, active compounds read low 1.02 | S. cerevisiae deletion strains, locus YOR136W, strain idh2, active compounds read low 0.974 | S. cerevisiae deletion strains, locus YOR144C, strain elg1, active compounds read low 0.989 | S. cerevisiae deletion strains, locus YOR184W, strain ser1, active compounds read low 1.04 | S. cerevisiae deletion strains, locus YOR231W, strain MKK1, active compounds read low 1.07 | S. cerevisiae deletion strains, locus YOR265W, strain rbl2, active compounds read low 1.01 | S. cerevisiae deletion strains, locus YOR270C, strain vph1, active compounds read low 1.02 | S. cerevisiae deletion strains, locus YOR290C, strain snf2, active compounds read low 0.998 | S. cerevisiae deletion strains, locus YOR316C, strain cot1, active compounds read low 0.992 | S. cerevisiae deletion strains, locus YPL051W, strain arl3, active compounds read low 1 | S. cerevisiae deletion strains, locus YPL055C, strain LGE1, active compounds read low 1.04 | S. cerevisiae deletion strains, locus YPL078C, strain atp4, active compounds read low 0.999 | S. cerevisiae deletion strains, locus YPL106C, strain sse1, active compounds read low 0.997 | S. cerevisiae deletion strains, locus YPL240C, strain hsp82, active compounds read low 1 | S. cerevisiae deletion strains, locus YPL241C, strain CIN2, active compounds read low 1.01 | S. cerevisiae deletion strains, locus YPL256C, strain CLN2, active compounds read low 0.995 | S. cerevisiae deletion strains, locus YPR119W, strain clb2, active compounds read low 0.984 | S. cerevisiae deletion strains, locus YPR141C, strain kar3, active compounds read low 0.999 | S. cerevisiae deletion strains, locus YPR163C, strain tif3, active compounds read low 0.979 | S. cerevisiae deletion strains, locus YPR167C, strain met16, active compounds read low 0.981 | S. cerevisiae deletion strains, strain wtn01, active compounds read low 0.99 | S. cerevisiae strains, strain wild type, active compounds read low 1.01
